Inconclusive results are not listed. Where a call stands in place of a potency, no number is given. Active and inactive are the calls of the source. Calls follow the shape of the dose curve; as a rule, active = well fitted inhibition curve with a large enough effect; inconclusive = small, poorly fitted or top-dose-only effect; inactive = no such curve, though single readings can be large or run the other way.
Each compound was assayed against Nuclear receptor ROR-gamma (Homo sapiens) (UniProt P51449) (assay: qHTS assay for small molecule antagonists of the retinoid-related orphan receptor gamma (ROR-gamma) signaling pathway (AID 651802; also: nearly all actives have a fitted effect of over 60% in size)). Conditions: ROR-gamma antagonist cell reporter assay; series mostly up to 92.2 µM.
Procedure, shortened: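 CHO cells with TET-inducible ROR-gamma and RORE-luciferase reporter, dosed then doxycycline-induced. After 16 h at 37C, One-Glo luminescence read; decreased signal indicates antagonism.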
Potency is read from the fitted curve at half-maximal effect.

Sequence of Nuclear receptor ROR-gamma (Homo sapiens) (P51449 whole entry, looked up): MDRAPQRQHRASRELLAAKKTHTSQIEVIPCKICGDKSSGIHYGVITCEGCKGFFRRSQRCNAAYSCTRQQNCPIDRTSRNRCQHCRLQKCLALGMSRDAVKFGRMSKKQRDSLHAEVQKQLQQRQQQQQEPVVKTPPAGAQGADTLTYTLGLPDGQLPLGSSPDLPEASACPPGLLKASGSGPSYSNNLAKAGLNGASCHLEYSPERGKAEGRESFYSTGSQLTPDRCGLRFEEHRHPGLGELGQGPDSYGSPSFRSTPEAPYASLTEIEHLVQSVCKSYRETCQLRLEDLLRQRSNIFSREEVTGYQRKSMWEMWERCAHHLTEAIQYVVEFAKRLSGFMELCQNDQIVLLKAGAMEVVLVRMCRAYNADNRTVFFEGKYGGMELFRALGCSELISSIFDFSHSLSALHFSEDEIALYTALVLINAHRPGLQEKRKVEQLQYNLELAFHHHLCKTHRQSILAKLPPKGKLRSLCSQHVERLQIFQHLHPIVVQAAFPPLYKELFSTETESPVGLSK

SMILES | Potency
CCCC(=O)c1cc(O)c(O)cc1O | inactive
CCCCC(CC)COC(=O)c1ccccc1C(=O)O (stereo unspecified) | inactive
CC(C)(C)c1ccc(O)c(O)c1 | 59.6 µM (active)
O=C(NO)c1ccccc1 | inactive
CC(C)C(C)(C)C(C)(C)C(C)(C)S | inactive
c1ccc2occc2c1 | inactive
O=C(Oc1ccccc1)c1ccccc1O | inactive
C1=CC2C3C=CC(C3)C2C1 (stereo unspecified) | inactive
Oc1ccccc1 | inactive
CC(=O)OC/C=C(C)/C=C/C=C(C)/C=C/C1=C(C)CCCC1(C)C | inactive
COc1cc(C=O)ccc1O | inactive
